The whole screen tested about 310,000 compounds, of which about 14,000 (4.5%) showed an effect of 50% or more. Effects have a minus sign here. This excerpt belongs to a sample that is enriched for strong results.
target: human ether-à-go-go-related gene (hERG) potassium channel (human, UniProt Q12809); test: primary screen, population patch clamp on CHO cells stably expressing hERG; higher = less effect of the substance
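Also: peak tail current of the secondary pulse compared with the same well before compound.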

human ether-à-go-go-related gene (hERG) potassium channel, sequence (Q12809 whole entry, looked up): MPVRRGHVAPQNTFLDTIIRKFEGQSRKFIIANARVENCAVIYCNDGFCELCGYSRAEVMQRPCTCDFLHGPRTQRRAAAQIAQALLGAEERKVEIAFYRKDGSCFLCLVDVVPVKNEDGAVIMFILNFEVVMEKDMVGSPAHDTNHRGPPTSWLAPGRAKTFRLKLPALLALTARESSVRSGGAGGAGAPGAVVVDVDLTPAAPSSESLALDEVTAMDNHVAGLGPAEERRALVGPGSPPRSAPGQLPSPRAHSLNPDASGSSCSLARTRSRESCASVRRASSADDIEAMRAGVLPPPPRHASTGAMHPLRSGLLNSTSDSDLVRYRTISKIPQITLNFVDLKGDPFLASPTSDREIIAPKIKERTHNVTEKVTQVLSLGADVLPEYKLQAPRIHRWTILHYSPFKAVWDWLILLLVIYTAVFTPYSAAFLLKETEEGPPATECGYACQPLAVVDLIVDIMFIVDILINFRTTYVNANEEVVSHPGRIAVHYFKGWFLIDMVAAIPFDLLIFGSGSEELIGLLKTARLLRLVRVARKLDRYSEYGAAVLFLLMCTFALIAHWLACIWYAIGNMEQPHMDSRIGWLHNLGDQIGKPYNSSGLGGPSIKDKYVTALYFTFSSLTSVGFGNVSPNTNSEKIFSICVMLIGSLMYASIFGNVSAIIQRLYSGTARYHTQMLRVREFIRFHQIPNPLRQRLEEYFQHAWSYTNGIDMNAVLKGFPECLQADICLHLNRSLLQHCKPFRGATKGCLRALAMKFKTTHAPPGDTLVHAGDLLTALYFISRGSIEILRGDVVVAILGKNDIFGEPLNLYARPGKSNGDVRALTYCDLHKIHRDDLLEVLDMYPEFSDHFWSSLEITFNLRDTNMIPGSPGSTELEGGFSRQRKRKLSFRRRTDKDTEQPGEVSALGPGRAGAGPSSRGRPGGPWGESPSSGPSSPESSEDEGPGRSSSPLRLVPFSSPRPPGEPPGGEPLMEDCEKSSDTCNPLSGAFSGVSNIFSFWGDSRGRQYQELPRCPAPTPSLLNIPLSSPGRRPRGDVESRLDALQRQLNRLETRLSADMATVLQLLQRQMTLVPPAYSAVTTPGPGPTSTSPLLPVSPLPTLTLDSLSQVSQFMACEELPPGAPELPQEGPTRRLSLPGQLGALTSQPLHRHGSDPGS

| SMILES | hERG current change (%, negative = inhibition) at 10uM |
| --- | --- |
| CCOc1ccc(/C=C/C(=O)CCC(=O)O)cc1 | 13.5% |
| Cc1ccc(C)c(N2CCN(CCCNC(=O)Cn3cc4c(n3)CCC(C)C4)CC2)c1 (centres unmarked) | -63.4% |
| COc1ccc(C2=Nn3c(nnc3-c3ccco3)SC2)cc1OC | -54.1% |
| CN1CCN(C2Cc3cc(Cl)ccc3Sc3cc(F)ccc32)CC1.CS(=O)(=O)O (centres unmarked) | -38.2% |
| COc1ccc(CNc2ncc(-c3ccccc3)n2C)c2ccccc12.O=C(O)C(=O)O | -34.5% |
| Cl.Oc1ccc(CC2CC3CCN2CC3)cc1O (centres unmarked) | 12.7% |
| CCC(C)(C(=O)NC1CCCCC1)N(C(=O)CC1NC(=O)NC1=O)c1c(C)n(C)n(-c2ccccc2)c1=O (centres unmarked) | 12.8% |
| COC(=O)c1cc(-c2ccc(OC)c(OC)c2)c2c(=O)[nH]c(=O)n(C)c2n1 | 21.3% |
| O=S(=O)(NCC(c1cccnc1)N1CCN(Cc2ccccc2)CC1)c1ccccc1 (centres unmarked) | -68.9% |
| CCCCN(C(=S)Nc1cccc(SC)c1)C1CCN(C(C)=O)CC1 | -28.9% |
| Cc1csc2ncnc(NC3CCN(Cc4ccccc4)CC3)c12 | -65.5% |
| Cc1ccc(NC(=O)C2(c3ccccc3)CCOCC2)c([N+](=O)[O-])c1 | -22.5% |
| COc1ccc(/C(O)=C2/C(=O)C(=O)N(CCCC(=O)O)C2c2ccc(OC)cc2)cc1 (centres unmarked) | 11.7% |
| O=C(N/N=C/c1ccc[nH]1)c1ccc(O)cc1 | 19.6% |
| CC(=O)n1cc([C@@H]2C=C(C(=O)NCc3ccccc3)O[C@H](OCCCCO)C2)c2ccccc21 | -78.3% |
| COC(=O)C1C(O)CCC2CN3CCc4c([nH]c5ccccc45)C3CC21 (centres unmarked) | -21.1% |
| CN(CCNC(=O)C1CC(=O)N(c2ccc(F)c(Cl)c2)C1)Cc1ccccc1 (centres unmarked) | -52.5% |
| Cc1cccc(C)c1OCC(O)CN1CCc2ccccc2C1.Cl (centres unmarked) | -64.2% |
| O=C(NC(=O)c1ccccc1)Nc1ccccc1O | 14.7% |
| CCOc1cc(C=C2C(=O)NC(=O)NC2=O)ccc1OCC(=O)N1CCOCC1 | 7.28% |
| CSc1ccccc1OCc1cc(C(=O)NCCCc2ccccc2)no1 | 12.9% |
| C=CCNC(=O)NC(=S)c1ccccc1 | -4.57% |
| NC(=S)c1cnn2c(-c3cccc(C(F)(F)F)c3)ccnc12 | 14.2% |

| SMILES | hERG current change (%, negative = inhibition) at 10uM |
| --- | --- |
| Cc1ccc(S(=O)(=O)N2CCN(C(=O)c3ccco3)CC2)cc1C | -4.01% |
| CCCCNCCOCCOc1ccccc1-c1ccccc1.O=C(O)C(=O)O | -50.1% |
| O=C(c1cccc(OC2CCN(Cc3cccc(OCCO)c3)CC2)c1)N1CCCC1 | -2.71% |
| CN1CCN(c2ccc(NC(=S)NC(=O)/C=C/c3ccco3)cc2)CC1 | -7.96% |
| CC1(C)Cc2sc3c(=O)[nH]c(=S)[nH]c3c2CO1 | 16.6% |
| COc1ccc(C(=O)Nc2cccc(-c3ccc4nncn4n3)c2)cc1OC | 8.84% |
| Cc1csc2nc(CSc3ccc(Cl)cc3)cn12 | -27.3% |
| Cc1onc(-c2ccccc2Cl)c1C(=O)Nc1nc2ccc(S(C)(=O)=O)cc2s1 | -2.5% |
| CC(=O)c1ccc(N(C(=O)Cn2nnc3ccccc32)C(C(=O)NCc2ccccc2)c2ccccn2)cc1 (centres unmarked) | -73.2% |
| CCCCOc1ccc(/C=C/C2=CC(C)(C)NC(=S)N2)cc1OCC | 7.58% |
| COc1cccc(N2CCN(c3ccc4nnc(CCC(=O)Nc5ccccc5OC)n4n3)CC2)c1 | -62.6% |
| CC1CCN(C(=O)COc2cccc3c2CCN(Cc2ccccc2)C3=O)CC1 | -36% |
| O=[N+]([O-])c1ccc(N2CCN(c3ccc([N+](=O)[O-])cc3CO)CC2)c(CO)c1 | -64.7% |
| Cc1cccc(C)c1NC(=O)CN1CCN(CC(=O)c2cc(C)n(C3CC3)c2C)CC1 | -12.4% |
| NC(=O)CSc1oc(-c2ccc(F)cc2)nc1S(=O)(=O)c1ccccc1 | -8.24% |
| O=C(CSc1nc2cc(Cl)ccc2s1)c1ccco1 | 2.2% |
| CCOc1cccc2sc(N(CCN(C)C)C(=O)c3cc4ccccc4cc3OC)nc12.Cl | -68.1% |
| COc1ccccc1CN1C[C@@H]2C[C@@H](c3cccc(C)c3)N3CCC[C@@]23C1=O | -37% |
| CCCOc1cc(N)ccc1C(=O)OCCN(CC)CC.Cl | -18.9% |
| Cc1ccc(S(=O)(=O)NCc2ccccc2C)cc1 | 11.6% |
| O=C1c2ccccc2C(=O)C1c1ccc2ccccc2n1 | -13.4% |
| O=C(Nc1ccccc1Cl)O/N=C(/c1ccccc1)c1ccccn1 | 6.47% |
| COc1ccc([C@H]2CC(=O)C=C(c3cccc4c3Oc3ccccc3S4)C2)cc1 | -28.4% |

| SMILES | hERG current change (%, negative = inhibition) at 10uM |
| --- | --- |
| CCCN(CCC(=O)Nc1cc(OC)cc(OC)c1)CC1CC1.Cl | -12.1% |
| CN(C)c1ccc(NC(=O)CN2C3CCCC2CC(NC(=O)c2ccccc2)C3)cc1 (centres unmarked) | -65.3% |
| Cc1noc(C)c1S(=O)(=O)NCc1ccc(CN(C)C)cc1.Cl | 6.09% |
| CC(C)=N/N=C(\c1cccc([N+](=O)[O-])c1)C12CN3CN(CN(C3)C1)C2 | 7.66% |
| Cn1cc(CN2CCN(c3ccccc3)CC2)c2ccccc21 | -54% |
| CCn1c(CNC(=O)c2ccco2)nnc1SCC(=O)Nc1cc(F)ccc1C | -0.0602% |
| CCN1CCN(Cc2c(O)ccc3c2O/C(=C\c2ccc(C)cc2)C3=O)CC1 | -35.7% |
| COC(CN(C)C(=O)c1cn(C)c2ccc(S(=O)(=O)N(C)C3CCCCC3)cc2c1=O)OC | 10.3% |
| Cn1c(O)c(C=NC2C(=O)C3(C)CCC2C3(C)C)c(=O)n(C)c1=O (centres unmarked) | -0.548% |
| COc1cc(OC)cc(C(=O)Nc2cccc(-c3ccc(N4CCOCC4)nn3)c2)c1 | 14.5% |
| COc1ccc(S(=O)(=O)N(CC(=O)NCc2cccnc2)c2ccc(C)cc2)cc1OC | -10% |
| COc1ccc(CNCCC(c2ccccc2)c2ccc(OC(C)C)cc2)cc1OC (centres unmarked) | -69.7% |
| COc1ccc(N2C(=O)CC(NCc3cccc(F)c3)C2=O)cc1 (centres unmarked) | -13.3% |
| O=C(N/C(=C\c1ccc(Br)cc1)C(=O)N1CCOCC1)c1ccccc1Cl | -2.31% |
| CCOP(=O)(OCC)c1nc(-c2ccc(Br)cc2)oc1N1CCCCC1 | -65.3% |
| CC[C@@]1(O)C(=O)OCc2c1cc1n(c2=O)Cc2cc3c(CN(C)C)c(O)ccc3nc2-1.Cl | 13.6% |
| COC(=O)c1ccccc1NC1=C/C(=N\S(=O)(=O)c2ccc(C(=O)O)cc2)c2ccccc2C1=O | -15.5% |
| Cc1cc(C)n(-c2ccc(C(=O)Nc3ccc(S(=O)(=O)N(C)C)cc3)cc2)n1 | -40.8% |
| O=C(NCCCN1CCCC1=O)[C@H](CSCc1ccccc1)N1Cc2ccccc2C1=O | 1.78% |
| Cc1ccc(O)c(Nc2c3ccccc3nc3ccccc23)c1 | -52.8% |
| Cc1nc2ccc(S(=O)(=O)N(C)CC(=O)N3CCc4ccccc43)cc2s1 | -42.5% |
| O=S(=O)(Nc1ccncc1)c1cc(Cl)c(Cl)cc1Cl | 0.0869% |
| O=C(Cn1nc(C(F)F)cc1C(F)F)N/N=C/c1ccc2c(c1)OCO2 | 24.7% |

| SMILES | hERG current change (%, negative = inhibition) at 10uM |
| --- | --- |
| O=C(c1ccccc1)N1CCN(C(=S)NCc2ccc3c(c2)OCO3)CC1 | -59.4% |
| COc1ccc2[nH]c(=O)c(CN(C(C)=O)c3cccc(C)c3)cc2c1 | -8.64% |
| COc1cc(/C=C2/C(=N)N3C=CSC3=NC2=O)ccc1OCCCOc1cc(C)ccc1C | 2.54% |
| CC1CCN(S(=O)(=O)c2ccc3c(c2)N(CC(=O)NCCCN2C(C)CCCC2C)C(=O)CO3)CC1 (centres unmarked) | 17.3% |
| Cc1ccc(C(=O)N/C(=C/c2ccccc2)C(=O)NCC2CCCO2)cc1 (centres unmarked) | -21.7% |
| C/C(=C\C(=O)c1sccc1Cl)N(C)C | 0.12% |
| O=C(NCC(O)c1ccccc1)c1ccc(Cl)c(S(=O)(=O)N2CCCC2)c1 (centres unmarked) | -0.367% |
| CCCCN(C)Cc1c(C)[nH]c2c(ccc3ccccc32)c1=O | -73.6% |
| CC(=O)N1CCN(c2ccc([N+](=O)[O-])c(NCc3cccnc3)c2)CC1 | -22.3% |
| Cl.O=C(CN1CCCC1)NCc1ccccc1 | 15.6% |
| O=C1CCC(C(=O)N2CCCC2)CN1CCc1cccc(F)c1 (centres unmarked) | 4.37% |
| CCOC(=O)c1c(C)oc2ccc(OS(C)(=O)=O)cc12 | 1.04% |
| CCN(CC)CCCN=Cc1c(O)n(Cc2ccc(F)cc2)c(=O)[nH]c1=O | -33.7% |
| CCOC(=O)c1cc2sc(C)cc2n1CC(=O)N1CCN(C(=O)c2ccco2)CC1 | -8.61% |
| COc1ccc(NC(=O)CN(C)C(=O)c2cc(S(=O)(=O)N(C)C)ccc2N2CCCC2)cc1 | -13.8% |
| CCS(=O)(=O)Nc1cccc(-c2ccc3nnc(-c4cccnc4)n3n2)c1 | -4.03% |
| COc1ccc(Br)cc1S(=O)(=O)N(CC(=O)N1CCOCC1)c1ccccc1 | -47% |
| CC(C)c1ccc(C2NC(=O)NC3=C2CCc2ccccc23)cc1 (centres unmarked) | -33.5% |
| Cc1cccc(N2CCc3c2nc2ccccc2c3N)c1.Cl | -61.9% |
| COc1cc(Br)c(CNCCc2ccc3c(c2)OCO3)cc1OC | -32% |
| CCCN1C2CCCC1CC(NC(=O)Nc1cccc(C(C)=O)c1)C2 (centres unmarked) | -5.62% |
| O=C(Nc1ccnn1C1CCN(C2CCCCC2)CC1)c1ccccc1 | -25.8% |
| CC(C)CC(=O)N1CCN(c2ccc([N+](=O)[O-])cc2Cl)CC1 | -59.9% |
